# Reference: PubChem BioAssay (Tox21)
# Several values for one entry are separate records, joined by “and”; a condition that tells them apart may be missing. Equal entries are not always repeated. Records with an inconclusive call do not appear. Entries that show only a call come without a potency. Activity calls are given as the source filed them. Calls follow the shape of the full dose curve.
# Assay: Nuclear factor erythroid 2-related factor 2/antioxidant responsive element (Nrf2/ARE) small molecule agonists: luciferase reporter gene qHTS assay in human keratinocytes (AID 1919969); also: nearly all actives have a fitted effect of over 35% in size
# Conditions: KeratinoSens HaCaT ARE-luciferase, luminescence, 24 h; series mostly up to 92.4 µM
# Description: National Center for Advancing Translational Sciences [NCATS]
# Division of Preclinical Innovation [DPI]
# U.S. Environmental Protection Agency [EPA]
# National Institutes of Environmental Health Sciences [NIEHS]
# National Toxicology Program [NTP]
# U.S. Food and Drug Administration [FDA]
# Oxidative stress has been implicated in the pathogenesis of a variety of diseases ranging from cancer to neurodegeneration. The antioxidant response element (ARE) signaling pathway plays an important role in the amelioration of oxidative stress. The KeratinoSens (Givaudan, Switzerland) is an in vitro test method which quantifies luciferase induction as a measure of activation of Keap1-Nrf2-antioxidationt/electrophile response element (ARE) dependant pathway in HaCaT human keratinocytes stably transfected with a selectable plasmid. The KeratinoSens assay is a cell-based assay with a reporter cell line to detect potential skin sensitizers by their ability to induce the Nrf2/ARE-response. The activation of the report gene under culture conditions can be detected by ONE-Glo Luciferase Assay System (Promega, Madison, WI). This cell line has been used to screen the Tox21 10K compound library to identify agonists that induce oxidative stress. The cytotoxicity of the Tox21 compound library against the KS-ARE cell line was tested in parallel by measuring the cell viability using CellTiter- Fluor assay system (Promega, Madison, WI) in the same wells.
# HaCaT derived cell line KeratinoSens were dispensed at 1,500 cells/5uL/well in 1536-well white wall/solid bottom plates using a Multidrop Combi (ThermoFisher Scientific, Waltham, MA) dispenser. After the assay plates were incubated at 37 C/5% CO2 for 5 h, 23 nL of compounds dissolved in DMSO, positive controls or DMSO only was transferred to the assay plate by a pintool workstation (Kalypsys, San Diego, CA). The plates were incubated at 37 C/5% CO2 for 23 h, followed by addition of 1uL/well of CellTiter-Fluor reagent into the assay plates using a Flying Reagent Dispenser (Aurora Discovery, San Diego, CA) for cell viability readout that measures cytotoxicity. After 1 h incubation at 37 C/5% CO2 the fluorescence intensity was measured using a ViewLux (PerkinElmer, Shelton, CT) plate reader. Then 4uL/well of One-Glo were added using a Flying Reagent Dispenser. After the plates were incubated at room temperature for 30 min, the luminescence intensity in the assay plates was measured using ViewLux plate reader.
# Potency is read from the fitted curve at half-maximal effect.
row,SMILES,Potency
1,CC(C)COC(=O)c1ccccc1O,inactive
2,CCC(C)C1N=C(C)C(C)S1 (stereo not given),inactive
3,O=C1CCC(=O)N1,inactive
4,CCC(CO)(CO)CO,inactive
5,CN(C)N=Nc1ccccc1,inactive
6,CCCCCC(=O)CC,inactive
7,CC(C)(C)OC(=O)c1cccc(N)c1,inactive
8,CC(=O)O[C@H]1C[C@@H]2CC[C@@]1(C)C2(C)C,inactive
9,CCOC(=O)[C@H](CCc1ccccc1)N[C@@H](C)C(=O)N1Cc2ccccc2C[C@H]1C(=O)O,inactive
10,CC(C)(O)Cc1ccccc1,inactive
11,CNCCO,inactive
12,O=P(OC(CCl)CCl)(OC(CCl)CCl)OC(CCl)CCl,inactive
13,CC(=O)O[C@@H]1CC2C3CCc4cc(OC(=O)c5ccccc5)ccc4C3CCC2(C)[C@H]1OC(C)=O (stereo not given in full),inactive
14,O=C(O)C[C@H](NC(=O)OCc1ccccc1)C(=O)O,inactive
15,CC(=O)Oc1cccc(O)c1,inactive
16,C=CC(=O)CC,inactive
17,CC(C)(C)C1CCCCC1O (stereo not given),inactive
18,CCO[Si](CCCN=C=O)(OCC)OCC,inactive
19,N=C(N)c1ccccc1,inactive
20,NCCOCCN,inactive

row,SMILES,Potency
1,NC(=O)Nc1ccccc1,inactive
2,COC(/C=C(\C)CCC=C(C)C)OC,inactive
3,c1ccc2cnncc2c1,inactive
4,Cc1sccc1Br,inactive
5,Nc1c(Br)cc([N+](=O)[O-])cc1Br,inactive
6,CCCOCCO,inactive
7,CCCC1O[C@@H]2C[C@H]3[C@@H]4CCC5=CC(=O)C=C[C@]5(C)[C@H]4[C@@H](O)C[C@]3(C)[C@]2(C(=O)CO)O1 (stereo not given in full),inactive
8,CC(=N\O)/C(C)=N/O,inactive
9,Cc1ccc(S(=O)(=O)NC(=O)NC2CCCCCCC2)cc1,inactive
10,COc1cc(N)c(Cl)cc1C(=O)NC1CCN(Cc2ccccc2)CC1,inactive
11,O=C1OC(=O)c2ccc3c4c(ccc1c24)C(=O)OC3=O,inactive
12,C1=C\CC/C=C\CC/C=C\CC/1,inactive
13,CO[Si](CCCNCCNCCN)(OC)OC,inactive
14,OC1CCCC1,inactive
15,O=c1n(CCO)c(=O)n(CCO)c(=O)n1CCO,inactive
16,CC1CCC(C(C)(C)S)C(=O)C1 (stereo not given),inactive
17,Oc1ccc2cc(SSc3ccc4cc(O)ccc4c3)ccc2c1,68.7 µM (active) and 68.6 µM (active)
18,O=C(OCCOCCO)c1ccccc1Nc1cccc(C(F)(F)F)c1,inactive
19,COC(=O)c1ccc(C(=O)OC)cc1,inactive
20,CN(C)c1ccc(C(=N)c2ccc(N(C)C)cc2)cc1,60.4 µM (active) and 52.4 µM (active)
